PubChem BioAssay (EPA / NIEHS)
Where a structure was tested more than once in an assay, its records may differ in their call. The source made the active and inactive calls. How the source made its calls: active means hit-call score of the fitted dose curve at least 0.9, where 1 is the maximum; inactive means score below 0.9.

Test: CCTE_Shafer_MEA_acute_burst_duration_mean: CCTE's Neural Acute Assay for Mean Burst Duration, Shafer Lab (AID 2284014)
Protocol: CCTE_Shafer_MEA_acute assay is conducted using Axion Biosystems 48 well microelectrode array (MEA) plates and Maestro recording system. Each well of the MEA plate contains a grid of 16 microelectrodes embedded in the culture surface. Electrically active cells, such as neurons, can be cultured over the electrodes, and electrical activity in these cells can be recorded extracellularly. The spontaneous firing of neurons is captured from each electrode on a microsecond timescale providing both temporally and spatially precise data. […] The CCTE_Shafer_MEA_acute assay uses primary cultures of rat cortical neurons. As these cultures mature over time, neural networks develop functional activity and form cohesive networks in which electrical activity can be highly coordinated. Baseline 40-minute recordings are made on days post-plating 13 or 15, followed by a secondary 40-minute recording after chemical exposure.CCTE_Shafer_MEA_acute_burst_duration_mean is a component of the CCTE_Shafer_MEA_acute assay. It measures the average time from the first spike (action potential firing) to the last spike in a single-electrode burst (temporally-clustered group of spikes) during a recording in a microelectrode array (MEA) using Axion Biosystems Maestro 768 channel amplifier with the AxIS adaptive spike detector. The recordings before and after chemical treatment are used to calculate a percent change in the mean burst duration in each well.Data from the assay component CCTE_Shafer_MEA_acute_burst_duration_mean was analyzed into 1 assay endpoint. This assay endpoint, CCTE_Shafer_MEA_acute_burst_duration_mean, was analyzed in the negative analysis fitting direction relative to DMSO as the negative control and baseline of activity. Using a type of functional reporter, gain or loss-of-signal activity can be used to understand electrical activity.
Spontaneous activity in the cortical cultures was recorded using an Axion Biosystems Maestro 768 channel amplifier and Axion Integrated Studios (AxIS) v1.8 (or later) software. The amplifier recorded from all channels simultaneously (gain = 1200 x; sampling rate = 12.5 kHz/channel): raw signals were filtered with a Butterworth band-pass filter (300-5000 Hz), which filters out slower local field potentials leaving only fast potentials, i.e., "spikes", arising from extracellular currents associated with action potentials (Pine 2006; Wheeler and Nam 2011). On-line spike detection of filtered signals was conducted with the AxIS adaptive spike detector, using a threshold of 8x the root mean squared (rms) noise on each channel. Any electrodes with rms noise levels greater than 5 uV were grounded (e.g., no data were recorded). Once grounded, an electrode was grounded for the duration of the experiment. All recordings were conducted at 37 C. Wells were deemed usable if on the day of the exposure >/= 10 electrodes were active (defined as >/= 5 spikes/min). On DIV 13 or 15, a minimum of three wells from one cortical culture preparation were treated with each compound (0.03-40 uM). Prior to recording baseline activity, each mwMEA plate was placed in the Maestro at 37 C and allowed to sit for 20 min while firing rates stabilized. Baseline activity (40 min) was recorded before the addition of each compound. An additional 40 min of spontaneous activity was recorded in the presence of each compound. Changes in network parameters relative to baseline were assessed following compound treatment.

SMILES	outcome	AC50
Clc1ccc(C(Cl)(Cl)Cl)cc1	inactive	
CC#Cc1cc(C)nc(Nc2ccccc2)n1	inactive	
ClC1=C(Cl)[C@]2(Cl)[C@@H]3[C@@H](Cl)[C@H]4O[C@H]4[C@@H]3C1(Cl)C2(Cl)Cl	inactive	
C=CC(N)=O	inactive	
CO/C=C(/C(=O)OC)c1ccccc1COc1cccc(C(F)(F)F)n1	inactive	
O=C(N[C@H]1CN2CCC1CC2)c1cc2ccoc2cn1	inactive	
COS(=O)(=O)OC	inactive	
CCC(C)(c1ccc(O)cc1)c1ccc(O)cc1	inactive	
Nc1ccc(-c2ccc(N)cc2)cc1	inactive	
CCCCCCCCCc1ccc(O)cc1		20 µM (active)
CCCCCCCCCC[N+](C)(C)CCCCCCCCCC	inactive	
CC(C)C(=O)OCC(C)(C)C(OC(=O)C(C)C)C(C)C (configuration not stated)	inactive	
Oc1ccc(C(c2ccc(O)cc2)(C(F)(F)F)C(F)(F)F)cc1	inactive	
CCC(C)(CC)c1cc(NC(=O)c2c(OC)cccc2OC)on1	inactive	
c1ccc(-c2ccccc2)cc1	inactive	
CN(C)CCO	inactive	
ClC(Cl)=C(c1ccc(Cl)cc1)c1ccc(Cl)cc1	inactive	
ClC1=C(Cl)[C@]2(Cl)[C@@H]3[C@@H]4C[C@@H]([C@H]5O[C@@H]45)[C@@H]3[C@@]1(Cl)C2(Cl)Cl	inactive	
COc1ccc(O)c(C(C)(C)C)c1	inactive	4.04 µM (active)
CC(c1ccc(O)cc1)(c1ccc(O)cc1)c1ccc(O)cc1	inactive	
CCC(C)c1cc([N+](=O)[O-])cc([N+](=O)[O-])c1O (configuration not stated)	inactive	
O=C(NC(=O)c1c(F)cccc1F)Nc1cc(Cl)c(OC(F)(F)C(F)F)c(Cl)c1	inactive	
CCSC(=O)N(CC)C1CCCCC1	inactive	
CCCN(CCC)N=O	inactive	
O=C(O)C(F)(F)C(F)(F)C(F)(F)C(F)(F)C(F)(F)F	inactive	
ClC1=C(Cl)[C@]2(Cl)[C@@H]3[C@H]4C[C@H]([C@@H]5O[C@H]45)[C@@H]3[C@@]1(Cl)C2(Cl)Cl		1.05 µM (active)
